Tau ThT inhib – qHTS for Inhibitors of Tau Fibril Formation, Thioflavin T Binding; 270,000 compounds, 2.1% hits; Potency, µM (top dose mostly 57.4 µM), for inactives: at the top dose activity, negative = inhibition, usual class: inhibitors; Microtubule-associated protein tau (Homo sapiens), P10636; recombinant tau K18 P301L, heparin-induced fibrillization, ThT fluorescence; note: nearly all actives have a fitted effect of over 55% in size
Target sequence (P10636 561-689 P618L limits assumed): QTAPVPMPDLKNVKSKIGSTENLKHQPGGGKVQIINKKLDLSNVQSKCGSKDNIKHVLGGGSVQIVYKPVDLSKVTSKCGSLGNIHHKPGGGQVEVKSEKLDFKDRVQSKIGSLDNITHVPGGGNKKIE
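In this qHTS, human K18 P301L tau is incubated with compound and heparin for 6 hr at 37 C, and Thioflavin T fluorescence then reports fibril load.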
TR SRC2 fluor cs – Total Fluorescence Counterscreen for Inhibitors of the Interaction of Thyroid Hormone Receptor and Steroid Receptor Coregulator 2; TRb/SRC2 Texas Red total fluorescence interference; Potency, µM (doses to about 106 µM), without a hit: top-dose fluorescence change, negative = quenching; 280,000 compounds, 0.29% hits; AID 1479, 2009; active = well fitted curve in either direction with a large enough effect; inconclusive = small, poorly fitted or top-dose-only effect
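Human TRβ ligand-binding domain (0.6 uM) and Texas Red SRC2 peptide (20 nM) in Tris buffer with 1 uM T3 and 5% DMSO were incubated with pinned compound for 5 hr at ambient temperature. Total fluorescence was computed as S + 2P (555/632 nm).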
TRb SRC2 PPI – qHTS for Inhibitors of the Interaction of Thyroid Hormone Receptor and Steroid Receptor Coregulator 2. Potency, µM (titrated, usually from 106 µM), for inactives: at the top dose activity change, negative = inhibition, hits mostly inhibitors. TRbeta-SRC2 peptide binding, fluorescence polarization; receptor liganded with 1 µM T3. 280,000 compounds, 0.065% hits. AID 1469, 2008. Thyroid hormone receptor beta (Homo sapiens), P10828;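 note: plate controls were bound peptide for no effect and peptide without receptor for full effect; nearly all actives have a fitted effect of over 50% in size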
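Fluorescence polarization of 20 nM Texas Red SRC2 peptide with 0.6 uM human TRb ligand-binding domain, in Tris buffer with 1uM T3 and 5% DMSO. Incubated 5 hr ambient; normalized to unbound and bound controls.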
Tau fluor counter – Counterscreen qHTS for Inhibitors of Tau Fibril Formation, Fluorescence Polarization; tau K18 P301L Alexa594 fluorescence, heparin fibrillization; Potency, µM (doses to about 57.7 µM), for inactives: top-dose activity change, negative = decrease; 280,000 compounds, 0.93% hits; note: nearly all actives have a fitted effect of over 55% in size
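Human tau K18 P301L (15 uM unlabeled, 0.24 uM Alexa 594-labeled) in 100 mM sodium acetate pH 7 with 20 uM heparin, 6 hr at 37 C. ThT 30 uM added, 1 hr ambient; Alexa 594 FP and total fluorescence read at 555/632 nm.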
Tau FP inhib – qHTS for Inhibitors of Tau Fibril Formation, Fluorescence Polarization | K18 P301L tau heparin fibrillization, Alexa594 FP, 6 h | Potency, µM (top dose mostly 57.7 µM), for the others: top-dose activity, negative = inhibition, usual class: inhibitors | Microtubule-associated protein tau (Homo sapiens), P10636 | AID 1468, 2008 | 280,000 compounds, 0.39% hits; note: nearly all actives have a fitted effect of over 55% in size
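Human tau K18 […] P301L fragment, 15 uM unlabeled plus 0.24 uM Alexa 594-labeled tau (final), with compound and 20 uM heparin in 100 mM sodium acetate pH 7; 6 hr at 37 C, then Alexa 594 FP read.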
Numbers without * were called inactive; ? = inconclusive; . = no result shown; [ ] = another dose, or the depositor's remark. Shown are actives, neighbours in structure and some others; about 3% of the full set was active somewhere. Unless noted, calls come from the whole dose curve; as a rule, active = well fitted curve in the direction sought with a large enough effect; inconclusive = small, poorly fitted or top-dose-only effect, or another doubt; inactive = no such curve, though single readings can be large; an effect the other way counts as inactive or inconclusive. Unless noted, % is set by controls: 0 for no effect and ±100 for the full control effect; potency is the fitted concentration of half-maximal effect.

SMILES	Tau ThT inhib	TR SRC2 fluor cs	TRb SRC2 PPI	Tau fluor counter	Tau FP inhib
O=C1/C(=C/c2cccnc2)SC(=S)N1Nc1ccccc1	28µM*	-2%	-1%	?	?
COc1ccc(C(=O)CSC2=C(C#N)C3(CCCCC3)C(C#N)=C(N)N2)cc1	-12%	1%	4%	?	8%
Cn1cccc1/C=C1\SC(=Nc2ccc(O)cc2)NC1=O	4.5µM*	-4%	2%	?	1%
Nc1ncc(N=Nc2cc(C(=O)O)ccc2Cl)s1	14µM*	71µM*[quencher]	19%	-28%	?
COCCNc1oc(/C=C/c2ccc(F)cc2)nc1C#N	-10%	-4%	2%	-20%	5%
COc1ccc(-c2nc(SCC(=O)Nc3ccc4c(c3)OCO4)c(-c3ccc(F)cc3)[nH]2)cc1OC	1%	-2%	0%	?	3%
O=[N+]([O-])c1c(NCCCO)cc(Sc2ccc(Cl)cc2)c2nonc12	13µM*	2%	-8%	?	?
COC(=O)/C(C#N)=C/c1c[nH]c2ccccc12	-13%	0%	4%	-19%	-9%
COc1ccc(/C=N/NC(=O)c2ccc(O)cc2)cc1CN1CCCc2ccccc21	?	1%	0%	14µM*[quencher]	?
CCc1ccc(CNC(=O)COc2cc(=O)n(CC)c3ccccc23)cc1	-13%	4%	5%	-2%	-1%
CC1=NN(c2ccccc2)C(=O)C1N=Nc1ccc(S(N)(=O)=O)cc1 (stereo not given)	?	-3%	2%	-22%	-8%
CCC(C)NC(=O)c1ccc(-n2c(-c3ccccc3)cc3c2CCCC3)cc1 (stereo not given)	?	1.8µM*[quencher]	-13%	?	-1%
O=C(O)c1ccc(N/N=C/c2ccc(F)c(F)c2)cc1	?	0%	2%	?	7%
Cc1csc2nc(COC(=O)CNC(=O)c3ccccc3Cl)cc(=O)n12	-4%	-1%	-2%	-1%	5%
Cc1ccc(N2C(=O)CCSC23C(=O)N(Cc2ccccc2)c2ccccc23)cc1F (stereo not given)	?	-4%	3%	-15%	-16%
CC(=O)Oc1ccc(C(=O)Cc2ccc3ccccc3n2)c(O)c1C	1.4µM*	-2%	0%	-15%	1%
C[C@@]1(C(=O)O)NCCc2cc(O)c(O)cc21	25µM*	?	9%	?	?
CCOc1ccc(NC(=O)C2CCN(C(=O)N3CC(C)Oc4ccc(Cl)cc43)CC2)cc1 (stereo not given)	?	100µM*[quencher]	-16%	?	-11%
Cc1ccc2c(c1)c(=O)c(C(=O)c1ccncc1)cn2CC(=O)Nc1c(C)cccc1C	-10%	-4%	-4%	-14%	5%
CCCNC(=O)C1CCC(Cn2c(=O)c3sccc3n(CC(=O)N(CC)CC)c2=O)CC1 (stereo not given)	0%	-1%	8%	4%	-1%
N#C/C(=C\c1cc2ccccc2nc1N1CCCCC1)C(N)=O	?	-3%[53 µM]	11%[53 µM]	-5%	3%
O=c1c(Cl)c(O)c2cccc3c4ccccc4n1c23	14µM*	-8%	-6%	?	?
CC(C)CCCC(C)C1CCC2C3CC(=O)[C@H]4CC(O)CC[C@]4(C)C3CC[C@@]12C (stereo not given in full)	2%	-3%	-2%	-4%	-5%
O=Nc1c(-c2cccc([N+](=O)[O-])c2)nc2ncccn12	4µM*	-2%	0%	-29%	6.3µM*
BrC(=C\c1ccccc1)/C=N/N1CCN(c2ccccc2)CC1	20µM*	1%	8%	?	?
CCN1C(=O)[C@H]2[C@H]3[C@H](O)[C@H](O)C/C(=N/OC[C@@H](C)[C@H](OCc4ccccc4)C(C)C)[C@@H]3CC[C@@H]2C1=O	-2%[11.5 µM]	-6%[11.2 µM]	1%[11.2 µM]	-3%[11.6 µM]	4%[11.6 µM]
COc1ccc(CNC(=O)C(C#N)c2nc3ccccc3nc2N2CCN(C)CC2)cc1 (stereo not given)	16µM*	-3%	7%	-30%	-1%
Cc1[nH]c2ccccc2c1/C=N/Nc1nc(Nc2ccccc2)nc(N2CCOCC2)n1	?	-11%	-9%	22µM*[quencher]	?
O=[N+]([O-])c1ccc(-c2csc(N/N=C/c3cccnc3)n2)cc1	2.2µM*	-4%	4%	?	4%
